The sample as a whole holds a higher share of the strongest signals than the screen did.
B1: MAL (Maackia amurensis) (protein)
chain: SDELSFTINNFMPNQGDLLFQGVATVSPTGVLQLTSEENGQPLEYSVGRVLYTAPVRIWDSTTGAVASFSTSFTFVVKAARGASDGLAFFLAPPDSQIPSGSVSKYLGLFNNSNSDSSNQIVAVEFDTYFGHSYDPWDPNYRHIGIDVNGIESIKTVQWDWINGGVAFATITYLAPNKTLIASLVYPSNQTSFIVAASVDLKEILPEWVRVGFSAATGAPKAVETHDVRSWSFTSTLEANSPADVDN
B2: Siglec-G (Mus musculus), Q80ZE3 (protein)
chain: MSLLLFLLSFLLDGPQGQMESYFLQVQRIVKAQEGLCIFVPCSFSSPEGKWLNRSPLYGYWFKGIRKPSLSFPVATNNKDKVLEWEARGRFQLLGDISKKNCSLLIKDVQWGDSTNYFFRMERGFERFSFKEEFRLQVEALTQKPDIFIPEVLEPGEPVTVVCLFSWTFNQCPAPSFSWMGDAVSFQESRPHTSNYSVLSFIPGLQHHDTELTCQLDFSRMSTQRTVRLRVAYAPRSLAISIFHDNVSVPDLHENPSHLEVQQGQSLRLLCTADSQPPATLSWVLEDQVLSWSSPVGSRTLALELPWVKAGDSGHYTCQAENRLGSQQHTLDLSVLYPPQDLRVTVSQANRTVLEILRNAISLPVLEGQSLCLVCVTYSNPPANVSWAWVTQTLIPIQSSEPGVLELPLVQREHEGEFTCAAQNPLGAQRISLSLSVHYPPQMSSPSCSWEAKGLHCNCSSRAWPAPSLRWRLGEGLLEGNSSNASFTVTFSSLGPWVNSSLSLLQELGPSLWLSCESWNTHGAQTTSVLLLPDKDSATAFSKGAVLGFGITALLALCLIVVIVKTLQKKGTQEEPSRPKLSRGSTILDYINVVPKTRSLARNWKAEPDAPSRSSPLDTHFPKPKKKQKDPHFTYPGCPDPTSSSQVPVSENNPEELHYAALNFSRLRLQETQDPQDTYSDYTEVRVH

Columns and labels:
Test in all cases: glycan array binding signal (z-score within array); higher = stronger binding
Details in all cases: glycan notation: IUPAC condensed, linker removed
[1] = biological target: Fuc(a1-2)Gal(b1-3)GalNAc(b1-3)Gal
Method in brief: (§1)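 Negative Z-scores can be read as non-binding. The Z-score is calculated within each array and then averaged across arrays of one protein sequence at different concentrations or buffers and across linkers. Arrays, 3228 in all, were curated from the Consortium for Functional Glycomics database and kept only where the protein sequence was available.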

[2] = biological target: Fuc(a1-2)Gal(b1-4)[Fuc(a1-3)]GlcNAc
Method in brief: as §1

[3] = biological target: Fuc(a1-2)[Gal(a1-3)]Gal(b1-4)[Fuc(a1-3)]GlcNAc
Method in brief: as §1

[4] = biological target: Gal(b1-3)[Fuc(a1-4)]GlcNAc(b1-3)Gal(b1-4)GlcNAc
Method in brief: as §1

[5] = biological target: Gal(b1-3)[Fuc(a1-4)]GlcNAc(b1-3)Gal(b1-4)[Fuc(a1-3)]GlcNAc
Method in brief: as §1

[6] = biological target: Gal3S(b1-4)Glc
Method in brief: as §1

[7] = biological target: Gal3S(b1-4)Glc6S
Method in brief: as §1

[8] = biological target: Gal3S(b1-4)GlcNAc
Method in brief: as §1

[9] = biological target: Gal3S(b1-4)GlcNAc6S
Method in brief: as §1

[10] = biological target: Gal3S6S(b1-4)GlcNAc
Method in brief: as §1

[11] = biological target: Gal6S(b1-4)GlcNAc
Method in brief: as §1

[12] = biological target: GlcNAc(a1-3)Gal(b1-4)GlcNAc
Method in brief: as §1

[13] = biological target: GlcNAc(b1-3)[GlcNAc(b1-6)]GalNAc
Method in brief: as §1

[14] = biological target: GlcNAc(b1-4)[GlcNAc(b1-6)]GalNAc
Method in brief: as §1

[15] = biological target: Man(a1-2)Man(a1-3)[Man(a1-2)Man(a1-6)]Man(a1-6)[Man(a1-3)[Man(a1-6)]Man(a1-6)]Man(b1-4)GlcNAc(b1-4)GlcNAc
Method in brief: as §1

[16] = biological target: Neu5Ac(a2-3)GalNAc
Method in brief: as §1

[17] = biological target: Neu5Ac(a2-3)GalNAc(b1-4)GlcNAc
Method in brief: as §1

[18] = biological target: Neu5Ac(a2-3)[GalNAc(b1-4)]Gal(b1-4)Glc
Method in brief: as §1

[19] = biological target: Neu5Ac(a2-6)Gal(b1-4)Glc
Method in brief: as §1

[20] = biological target: Neu5Gc(a2-3)Gal(b1-4)[Fuc(a1-3)]GlcNAc
Method in brief: as §1

[21] = biological target: Fuc(b1-3)GlcNAc
Method in brief: as §1

[22] = biological target: Gal(a1-3)Gal(b1-4)GlcNAc
Method in brief: as §1

[23] = biological target: Gal(a1-3)GalNAc
Method in brief: as §1

[24] = biological target: Gal(b1-4)GlcNAc(b1-3)GalNAc
Method in brief: as §1

[25] = biological target: GlcNAc(b1-2)Gal(b1-3)GalNAc
Method in brief: as §1

[26] = biological target: GlcNAc(b1-4)GlcNAc(b1-4)GlcNAc
Method in brief: as §1

[27] = biological target: Neu5Ac(a2-3)Gal(b1-3)GalNAc
Method in brief: as §1

[28] = biological target: Neu5Ac(a2-3)Gal(b1-3)[Neu5Ac(a2-3)Gal(b1-4)]GlcNAc
Method in brief: as §1

[29] = biological target: Neu5Ac(a2-3)Gal(b1-4)[Fuc(a1-3)]GlcNAc(b1-3)Gal(b1-4)[Fuc(a1-3)]GlcNAc(b1-3)Gal(b1-4)[Fuc(a1-3)]GlcNAc
Method in brief: as §1

[30] = biological target: Neu5Ac(a2-8)Neu5Ac(a2-8)Neu5Ac
Method in brief: as §1

[31] = biological target: Neu5Gc(a2-3)Gal(b1-3)[Fuc(a1-4)]GlcNAc
Method in brief: as §1

[32] = biological target: Neu5Gc(a2-3)Gal(b1-4)Glc
Method in brief: as §1

Binder | glycan array binding signal (z-score) [1] | glycan array binding signal (z-score) [2] | glycan array binding signal (z-score) [3] | glycan array binding signal (z-score) [4] | glycan array binding signal (z-score) [5] | glycan array binding signal (z-score) [6] | glycan array binding signal (z-score) [7] | glycan array binding signal (z-score) [8] | glycan array binding signal (z-score) [9] | glycan array binding signal (z-score) [10] | glycan array binding signal (z-score) [11] | glycan array binding signal (z-score) [12] | glycan array binding signal (z-score) [13] | glycan array binding signal (z-score) [14] | glycan array binding signal (z-score) [15] | glycan array binding signal (z-score) [16] | glycan array binding signal (z-score) [17] | glycan array binding signal (z-score) [18] | glycan array binding signal (z-score) [19] | glycan array binding signal (z-score) [20] | glycan array binding signal (z-score) [21] | glycan array binding signal (z-score) [22] | glycan array binding signal (z-score) [23] | glycan array binding signal (z-score) [24] | glycan array binding signal (z-score) [25] | glycan array binding signal (z-score) [26] | glycan array binding signal (z-score) [27] | glycan array binding signal (z-score) [28] | glycan array binding signal (z-score) [29] | glycan array binding signal (z-score) [30] | glycan array binding signal (z-score) [31] | glycan array binding signal (z-score) [32]
B1 | -0.382 | 0.544 | -0.348 | -0.428 | -0.272 | 4.98 | 4.51 | 4.96 | 5.35 | 0.345 | -0.066 | -0.353 | -0.374 | -0.221 | -0.305 | -0.392 | -0.416 | -0.394 | 0.057 | -0.371 |  |  |  |  |  |  |  |  |  |  |  | 
B2 | -0.186 |  |  |  |  |  |  |  |  |  |  |  |  |  |  |  |  |  |  |  | 1.54 | -0.064 | -0.268 | -0.134 | -0.21 | -0.138 | 0.414 | 0.903 | 1 | 1.22 | 0.241 | -0.022
